Bioassay records from PubChem.
Peg3 prom inh-1: reduces Peg3 promoter-driven luciferase expression in HeLa; HeLa PEG-Prom luciferase reporter, luminescence, overnight; inhibition, % at 20 µM; 1.7% of 360,000 active; AID 588405;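 active means inhibition of at least 50% at 20 µM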
Shn3 inh set2: inhibitors of Schnurri-3 3'UTR reporter in osteoblasts | Clone20 osteoblast Shn3 3'UTR firefly luciferase, 24 h | inhibition, % at 12.5 µM | 0.52% of 360,000 active | AID 588674;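 active means mean inhibition of at least 75% with every replicate also reaching 75%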
HIF-2a block: inhibitors of HIF-2a; 0.72% of 360,000 active; inhibition, % at 18.8 µM; 786-0 RCC cells HIF-2a reporter, luciferase luminescence, overnight;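 active means inhibition of the luminescence signal of 40% or more relative to plate controls, in a single-dose primary screen at 18.75 µM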
PAX8 reporter: lowers PAX8-driven luciferase in RMG-I cells; RMG-I TPO-luciferase reporter, SteadyGlo, 24 h; 1.2% of 360,000 active; AID 652154; inhibition, % at 12.6 µM;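 active means mean replicate inhibition at least 60% with every replicate also reaching 60%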;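 further: luciferase light reporting Pax8 driven TPO promoter activity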
MITF TRPM1 inh: inhibitors of MITF-driven TRPM1 promoter in melanoma cells. AID 488899. inhibition, % at 12.5 µM. 0.83% of 330,000 active. SK-MEL-5 TRPM1 promoter luciferase, 24 h;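 active means mean inhibition across replicates of 60% or more, whatever share of single replicates reaches that level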
LMP1 NFkB inh: Epstein-Barr LMP1 NF-kappaB reporter inhibition | LMP1-induced NF-kappaB luciferase reporter cells, luminescence | inhibition, % at 12.5 µM | 0.69% of 350,000 active | AID 504558; in the data active means inhibition above about 41%
Peg3 prom inh-2: confirmation of Peg3 promoter inhibitors | shares compounds with Peg3 prom inh-1 | HeLa PEG-Prom luciferase reporter, luminescence, overnight | inhibition, % at 20 µM | 84% of 1,300 active | AID 602417;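 active means at 20 µM dose, 40% or more inhibition averaged across four replicates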
A number is an active result; - = inactive; . = no result given. A selection: hits, their analogues and other compounds. The true share with any hit is near 2.8%.

SMILES	Peg3 prom inh-1	Shn3 inh set2	HIF-2a block	PAX8 reporter	MITF TRPM1 inh	LMP1 NFkB inh	Peg3 prom inh-2
Cc1ccc(C2(CCNS(=O)(=O)c3ccc(C)cc3)CCOC(C(C)C)C2)cc1 (stereo not given)	-	-	-	.	-	-	.
COCc1cn(CC[C@@H]2CC[C@H](NC(=O)Nc3ccc4c(c3)OCO4)[C@H](CO)O2)nn1	.	.	.	-	.	.	.
COc1ccc(CN(C)C[C@H]2OCCCC[C@@H](C)Oc3ccc(NS(=O)(=O)c4ccc(OC)cc4)cc3C(=O)N([C@H](C)CO)C[C@@H]2C)cc1	.	.	.	-	.	.	.
Cc1cc(C(=O)COC(=O)C2=COCCO2)c(C)n1-c1ccccc1	60	-	-	75	81	72	72
CC(C)(c1ccccc1)c1ccc(OCC(O)CNC2CCN(Cc3ccccc3)CC2)cc1 (stereo not given)	107	-	-	80	79	-	99
O=C(CNC(=O)C(c1ccccc1)c1ccccc1)N/N=C/c1ccc(O)cc1O	51	-	-	-	-	-	65
Cc1c(CC(=O)NCCC(=O)O)c(=O)oc2cc3oc4c(c3cc12)CCCC4	-	-	-	-	-	-	.
Fc1ccc(Nc2nc(-c3ccncc3)nc3ccccc23)cc1F	54	-	-	-	-	-	-
CCOc1ccc2c(ccc(/C=C/c3cc(C)c4cccnc4c3O)[n+]2C)c1	101	87	-	.	75	-	84
Cc1noc(C)c1NC(=O)Nc1ccc2c(c1)C(=O)N([C@H](C)CO)C[C@H](C)[C@H](CN(C)C(=O)Nc1ccc(C(F)(F)F)cc1)OCCCC[C@H](C)O2	.	.	.	-	.	.	.
COc1ccc(S(=O)(=O)Nc2ccc3c(c2)CC(=O)N([C@H](C)CO)C[C@@H](C)[C@@H](CN(C)S(=O)(=O)c2ccc(C)cc2)O3)cc1	.	.	.	-	.	.	.
NC(N)=N/N=C/c1ccc(OCc2ccccc2)c(OCc2ccccc2)c1	102.7	-	-	-	82.5	-	99.3
Cc1cc(C)c2nc(NNC(=O)c3ccc(S(=O)(=O)N4CCCCC4)cc3)sc2c1	55	-	-	.	.	-	66
CCOC(=O)c1cnc2c(cnn2C)c1NCCCN(C)C	62	-	-	.	-	-	56
COc1ccc(C2c3ccc4ccccc4c3Oc3ncn(CCCO)c(=N)c32)cc1 (stereo not given)	65	-	-	-	-	-	86
CN(C)Cc1csc(NC(=O)Nc2ccccc2Oc2ccccc2)n1	93.3	-	-	-	.	.	-
CC(C)c1cn(CC[C@H]2CC[C@@H](NC(=O)Nc3cc(Cl)cc(Cl)c3)[C@H](CO)O2)nn1	.	.	.	-	.	.	.
Cc1noc(C)c1NC(=O)Nc1ccc2c(c1)C(=O)N([C@H](C)CO)C[C@@H](C)[C@H](CN(C)Cc1ccc(Cl)c(Cl)c1)OCCCC[C@H](C)O2	.	.	.	-	.	.	.
CN(C)C(=O)C[C@H]1CC[C@@H]2[C@H](COC[C@@H](O)CN2Cc2nccs2)O1	.	.	.	-	.	.	.
O=C(Cc1ccccn1)NCC[C@@H]1CC[C@H](NS(=O)(=O)c2ccc(Cl)cc2)[C@H](CO)O1	.	.	.	-	.	.	.
Cc1ccc(OCC(=O)c2cc(C)n(-c3ccccc3)c2C)c([N+](=O)[O-])n1	80	-	84	-	-	66	80
O=S(=O)(c1ccccc1)N1CCN(c2ccnc3cc(Cl)ccc23)CC1	-	-	-	-	-	-	.
CCCc1nc2c(=O)n(C)c(=O)nc-2n(C)n1	104	97	80	104	104	90	100
C[C@H](CO)N1C[C@H](C)[C@H](CN(C)C(=O)Nc2ccc(F)cc2)Oc2ccc(NC(=O)Cc3ccccc3)cc2CC1=O	.	.	.	-	.	.	.
C[C@@H]1CCCCO[C@@H](CN(C)C(=O)Nc2ccccc2)[C@@H](C)CN([C@H](C)CO)C(=O)c2cc(NC(=O)Nc3ccccc3)ccc2O1	.	.	.	-	.	.	.
SMILES	Peg3 prom inh-1	Shn3 inh set2	HIF-2a block	PAX8 reporter	MITF TRPM1 inh	LMP1 NFkB inh	Peg3 prom inh-2
Cc1onc(-c2ccc(Cl)cc2Cl)c1-c1csc(N/N=C/c2ccccc2Cl)n1	65	-	-	-	-	-	-
CC1=CC(C)[C@H](/C=N/n2c(=O)[nH]c3c([nH]c4ccc(Br)cc43)c2=O)C(C)C1 (stereo not given in full)	93	-	-	-	-	-	55
Cc1cc(C)c2sc(N(CCCN(C)C)C(=O)c3ccc(S(=O)(=O)N(C)C4CCCCC4)cc3)nc2c1	107	-	-	.	90	-	98
CN1C(=O)c2cc(NC(=O)c3ccc(F)cc3)ccc2OC[C@H]2O[C@@H](CC(=O)NCC3CC3)CC[C@@H]21	.	.	.	-	.	.	.
Cc1cc(C)c(S(=O)(=O)ON2C(=O)c3ccccc3C2=O)cc1C	69.9	-	-	.	-	-	40.8
Cc1ccc(S(=O)(=O)N2CCCCC2)cc1C(=O)N(C)CC(=O)Nc1ccc(Cl)c(C(F)(F)F)c1	53	-	-	.	-	-	56
CC(=O)Nc1cccc(NC(=O)c2cc(-c3cccnc3)nc3ccc(Cl)cc23)c1	56.9	-	-	-	-	-	47.3
COc1cc2ccccc2cc1C(=O)N(CCN(C)C)c1nc2c(OC)ccc(OC)c2s1	66.3	-	-	-	-	-	66.7
Cc1ccc(S(=O)(=O)N(C)C)cc1NC(=O)c1cncc(Br)c1	55	-	-	-	-	-	69
C[C@@H]1CCCCO[C@H](CN(C)S(=O)(=O)c2ccc(Cl)cc2)[C@H](C)CN([C@H](C)CO)C(=O)c2cc(NS(=O)(=O)c3ccc(Cl)cc3)ccc2O1	.	.	.	-	.	.	.
COc1cc(C(=O)O/N=C(\N)Cc2ccc([N+](=O)[O-])cc2)cc(OC)c1OC	-	-	-	-	.	.	.
CN(C)CCNC(=O)c1sc2nc(-c3ccccc3)cc(C(F)(F)F)c2c1N	61.0	-	-	-	-	-	70.4
CC(C)NC(=O)Nc1ccc2c(c1)C(=O)N([C@H](C)CO)C[C@@H](C)[C@@H](CN(C)C(=O)Nc1ccc3c(c1)OCO3)O2	.	.	.	-	.	.	.
COc1ccc(Cc2c(-c3ccco3)nc3c(C)cc(Br)cn23)c(C)c1	-	-	-	-	.	.	.
CCOC(=O)N1CCN(S(=O)(=O)c2ccc(C(=O)NNc3nc4c(C)cc(C)cc4s3)cc2)CC1	56	-	-	-	.	.	92
COc1ccc2c(c1)[nH]c1c(=O)n(/N=C/C3C(C)C=C(C)CC3C)c(=O)[nH]c12 (stereo not given)	58	-	-	-	-	-	45
Cc1noc(C)c1S(=O)(=O)Nc1ccccc1Oc1ccccc1	-	-	-	-	-	-	.
COc1ccccc1CNC(=O)Nc1nc(C(N)C(C)C)cs1 (stereo not given)	-	-	-	-	.	.	.
CCCSc1ccc2nc(-c3ccccc3)cn2c1	76.6	-	68.5	-	79.1	68.2	69.1
N#C[C@H]1[C@H](c2ccccc2)[C@H](CO)N1S(=O)(=O)Cc1ccccc1	.	.	.	-	.	.	.
CCN=C1SC(CC(=O)NC2CCCCC2)C(=O)N1CC (stereo not given)	-	-	-	.	-	-	.
C=C1CCC[C@]2(C)C[C@H]3OC(=O)C(CNC(C)(CO)CO)[C@H]3CC12 (stereo not given in full)	-	-	-	-	-	-	.
